Measured values taken from PubChem BioAssay (EPA / NIEHS).
The source made the active and inactive calls. How the source made its calls: active means hit-call score of the fitted dose curve at least 0.9, where 1 is the maximum; inactive means score below 0.9.

Assays:
[1] = ATG_GLI_CIS: Attagene CIS-FACTORIAL HepG2 Assay for human Zinc Finger Protein GLI1 (AID 2282945); details: HepG2, Attagene cis-factorial reporter mRNA, GLI element; actives raise or lower the signal
Procedure, shortened: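 HepG2 cells transiently transfected with cis-promoter multiplexed reporter units report endogenous transcription factor activity. After 24 h chemical exposure, reporter mRNA was quantified by RT-PCR, 6-FAM labelling, HpaI digestion and capillary electrophoresis, with bidirectional fitting against DMSO.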

[2] = target: Bile acid receptor (Homo sapiens) (UniProt Q96RI1); test: ATG_IR1_CIS: Attagene CIS-FACTORIAL HepG2 Assay for human Nuclear Receptor Subfamily 1 Group H Member 4 (NR1H4), IR1 submotif (AID 2282946); details: IR1 reporter transcription, actives raise or lower the signal
Chain of Bile acid receptor (Homo sapiens) (Q96RI1 whole entry, looked up): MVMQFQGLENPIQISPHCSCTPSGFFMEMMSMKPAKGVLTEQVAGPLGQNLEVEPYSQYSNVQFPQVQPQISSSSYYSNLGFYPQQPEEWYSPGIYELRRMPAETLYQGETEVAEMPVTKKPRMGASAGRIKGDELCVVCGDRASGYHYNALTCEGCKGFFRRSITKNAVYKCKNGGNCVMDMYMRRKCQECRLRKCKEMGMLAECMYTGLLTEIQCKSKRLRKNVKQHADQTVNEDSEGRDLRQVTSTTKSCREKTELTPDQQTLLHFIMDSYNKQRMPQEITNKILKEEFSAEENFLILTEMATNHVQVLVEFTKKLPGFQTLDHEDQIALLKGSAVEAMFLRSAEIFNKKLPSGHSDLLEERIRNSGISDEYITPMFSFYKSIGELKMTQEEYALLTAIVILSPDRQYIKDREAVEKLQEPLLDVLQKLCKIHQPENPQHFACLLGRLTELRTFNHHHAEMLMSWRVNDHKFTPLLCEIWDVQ
Procedure, shortened: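 Transient MRTU transfection, HepG2; 24 h dosing; RNA → RT-PCR → 6-FAM primer extension → HpaI digest → capillary electrophoresis fluorescence. Gain/loss of signal fitted relative to DMSO.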

[3] = ATG_GRE_CIS: Attagene CIS-FACTORIAL HepG2 Assay for human Glucocorticoid Response Elements (GRE) (AID 2282947); details: HepG2 GRE cis-reporter, Attagene multiplex mRNA; actives raise or lower the signal
Procedure, shortened: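 HepG2 cells transiently transfected with multiple cis-promoter reporter units measure endogenous TF activity; 24 h compound exposure. Reporter mRNA quantified by RT-PCR, FAM labelling, HpaI digestion and capillary electrophoresis; bidirectional fit vs DMSO baseline.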

[4] = ATG_ISRE_CIS: Attagene CIS-FACTORIAL HepG2 Assay for human Interferon Regulatory Factor 1 (IRF1) binding to an Interferon-Stimulated Response Element (ISRE) (AID 2282948); details: HepG2 ISRE cis-reporter (Attagene), mRNA transcription readout; actives raise or lower the signal
Procedure, shortened: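 Transiently transfected HepG2 cells carrying cis-element reporter units, dosed 24 hours. Reporter mRNA quantified by RT-PCR, fluorescent primer extension, HpaI digestion and capillary electrophoresis. Bidirectional fitting relative to DMSO.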

[5] = ATG_M_32_CIS: Attagene CIS-FACTORIAL HepG2 Assay for M32 Transcription Factor (Internal Marker) (AID 2282949); details: HepG2 Attagene cis-factorial M32 reporter, mRNA; actives raise or lower the signal;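 further: background control marker of the multiplexed CIS panel rather than a real target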
Procedure, shortened: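 Following 24 h chemical exposure of HepG2 cells transiently expressing cis-promoter reporter constructs, reporter transcript levels were determined by RT-PCR with fluorescent labelling and capillary electrophoresis, then fitted bidirectionally against DMSO.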

[6] = ATG_M_06_CIS: Attagene CIS-FACTORIAL HepG2 Assay for M06 Transcription Factor (Internal Marker) (AID 2282950); details: HepG2 Attagene CIS-FACTORIAL M06 internal marker reporter; actives raise or lower the signal
Procedure, shortened: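 Steps: transfect HepG2 with multiplexed cis-element reporter constructs; dose chemical 24 h; extract RNA with DNase treatment; reverse-transcribe, PCR-amplify, 6-FAM label, HpaI digest; separate fragments by capillary electrophoresis. Activity fitted both directions versus DMSO.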

[7] = target: Hypoxia-inducible factor 1-alpha (Homo sapiens) (UniProt Q16665); test: ATG_HIF1a_CIS: Attagene CIS-FACTORIAL HepG2 Assay for human Hypoxia Inducible Factor 1 (HIF1A) (AID 2282951); details: HepG2 Attagene cis-factorial HIF1a reporter transcription; actives raise or lower the signal
Chain of Hypoxia-inducible factor 1-alpha (Homo sapiens) (Q16665 whole entry, looked up): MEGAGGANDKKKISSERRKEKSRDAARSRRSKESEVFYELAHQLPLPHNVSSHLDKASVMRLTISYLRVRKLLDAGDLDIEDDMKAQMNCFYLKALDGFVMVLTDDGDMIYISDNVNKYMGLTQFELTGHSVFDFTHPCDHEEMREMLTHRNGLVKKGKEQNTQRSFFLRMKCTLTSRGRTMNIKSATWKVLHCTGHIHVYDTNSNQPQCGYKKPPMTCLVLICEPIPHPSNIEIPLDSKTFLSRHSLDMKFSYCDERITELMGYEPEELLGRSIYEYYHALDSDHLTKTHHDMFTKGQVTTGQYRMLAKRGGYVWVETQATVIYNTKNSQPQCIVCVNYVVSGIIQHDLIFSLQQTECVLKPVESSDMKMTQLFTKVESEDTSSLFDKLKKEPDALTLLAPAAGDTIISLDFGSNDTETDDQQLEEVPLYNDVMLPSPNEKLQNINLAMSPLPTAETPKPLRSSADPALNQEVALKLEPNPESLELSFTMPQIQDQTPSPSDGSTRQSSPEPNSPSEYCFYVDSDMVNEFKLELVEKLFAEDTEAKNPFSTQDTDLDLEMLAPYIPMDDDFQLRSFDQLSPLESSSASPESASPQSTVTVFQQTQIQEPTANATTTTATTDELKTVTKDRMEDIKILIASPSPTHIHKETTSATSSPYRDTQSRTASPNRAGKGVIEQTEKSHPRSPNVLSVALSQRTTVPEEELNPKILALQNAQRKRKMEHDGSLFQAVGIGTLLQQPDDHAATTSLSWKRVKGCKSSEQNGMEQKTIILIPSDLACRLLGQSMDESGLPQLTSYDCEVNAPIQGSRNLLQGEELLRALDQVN
Procedure, shortened: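 HepG2, transient cis-reporter library, 24 h dosing. RNA → RT (oligo dT) → PCR → 6-FAM primer extension → HpaI → CE. Bidirectional curve fit vs DMSO.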

[8] = target: Hepatocyte nuclear factor 6 (Homo sapiens) (UniProt Q9UBC0); test: ATG_HNF6_CIS: Attagene CIS-FACTORIAL HepG2 Assay for human Hepatocyte Nuclear Factor 6 (HNF6) (AID 2282952); details: HepG2 Attagene cis-factorial HNF6 reporter transcription; actives raise or lower the signal
Chain of Hepatocyte nuclear factor 6 (Homo sapiens) (Q9UBC0 whole entry, looked up): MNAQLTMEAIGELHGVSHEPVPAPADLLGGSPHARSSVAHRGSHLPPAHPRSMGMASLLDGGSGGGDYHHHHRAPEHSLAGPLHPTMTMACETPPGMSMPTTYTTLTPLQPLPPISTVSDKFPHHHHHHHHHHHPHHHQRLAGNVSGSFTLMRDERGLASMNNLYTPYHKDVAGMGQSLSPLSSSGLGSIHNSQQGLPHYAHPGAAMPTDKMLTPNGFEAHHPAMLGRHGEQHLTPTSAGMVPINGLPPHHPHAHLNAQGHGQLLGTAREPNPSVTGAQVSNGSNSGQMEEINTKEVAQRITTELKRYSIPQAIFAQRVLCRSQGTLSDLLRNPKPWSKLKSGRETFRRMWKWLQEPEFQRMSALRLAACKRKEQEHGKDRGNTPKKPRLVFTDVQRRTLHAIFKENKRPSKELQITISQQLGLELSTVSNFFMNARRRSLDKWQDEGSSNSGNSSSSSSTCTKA
Procedure, shortened: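 Multiplexed mRNA reporter assay in transfected HepG2; 24 h dosing; RT-PCR plus capillary electrophoresis fluorescence; DMSO-referenced bidirectional curve fitting.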

[9] = target: Heat shock factor protein 1 (Homo sapiens) (UniProt Q00613); test: ATG_HSE_CIS: Attagene CIS-FACTORIAL HepG2 Assay for human Heat Shock Transcription Factor 1 (HSE) (AID 2282953); details: HepG2 HSE cis-reporter, Attagene RNA transcription; actives raise or lower the signal
Chain of Heat shock factor protein 1 (Homo sapiens) (Q00613 whole entry, looked up, the tested form may be a part): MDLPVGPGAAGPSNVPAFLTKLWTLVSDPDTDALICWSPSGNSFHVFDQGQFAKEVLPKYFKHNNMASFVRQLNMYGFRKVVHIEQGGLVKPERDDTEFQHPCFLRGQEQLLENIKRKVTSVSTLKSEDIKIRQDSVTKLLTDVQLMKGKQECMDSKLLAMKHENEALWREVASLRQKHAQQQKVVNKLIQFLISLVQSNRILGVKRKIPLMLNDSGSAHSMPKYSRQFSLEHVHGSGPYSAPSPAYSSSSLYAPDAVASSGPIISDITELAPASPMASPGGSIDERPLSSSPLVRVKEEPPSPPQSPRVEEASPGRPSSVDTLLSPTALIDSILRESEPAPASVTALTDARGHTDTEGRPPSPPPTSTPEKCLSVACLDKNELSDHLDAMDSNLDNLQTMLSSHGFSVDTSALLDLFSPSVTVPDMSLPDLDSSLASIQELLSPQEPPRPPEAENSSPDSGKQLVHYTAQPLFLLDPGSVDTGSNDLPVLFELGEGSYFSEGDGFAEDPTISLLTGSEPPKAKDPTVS
Procedure, shortened: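 Cells were transfected with cis-element-driven reporter constructs, dosed for 24 h, then total RNA was reverse-transcribed and reporter cDNA amplified, FAM-labelled and digested with HpaI. Fragments were resolved by capillary electrophoresis; gain or loss was fitted against DMSO.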

[10] = ATG_MRE_CIS: Attagene CIS-FACTORIAL HepG2 Assay for human Metal Responsive Element (MRE) (AID 2282954); details: HepG2 MRE cis-reporter transcription, Attagene multiplex; actives raise or lower the signal
Procedure, shortened: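 HepG2 cells transiently transfected with multiple cis-element reporter units measure endogenous MTF1-driven transcription. After 24 h compound exposure, reporter mRNA is quantified by RT-PCR with 6-FAM labelling, HpaI digestion and capillary electrophoresis; bidirectional fits versus DMSO.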

[11] = target: Paired box protein Pax-6 (Homo sapiens) (UniProt P26367); test: ATG_Pax6_CIS: Attagene CIS-FACTORIAL HepG2 Assay for human Paired Box 6 (PAX6) (AID 2282956); details: HepG2 CIS-FACTORIAL PAX6 reporter transcription, RNA readout; actives raise or lower the signal
Chain of Paired box protein Pax-6 (Homo sapiens) (P26367 whole entry, looked up): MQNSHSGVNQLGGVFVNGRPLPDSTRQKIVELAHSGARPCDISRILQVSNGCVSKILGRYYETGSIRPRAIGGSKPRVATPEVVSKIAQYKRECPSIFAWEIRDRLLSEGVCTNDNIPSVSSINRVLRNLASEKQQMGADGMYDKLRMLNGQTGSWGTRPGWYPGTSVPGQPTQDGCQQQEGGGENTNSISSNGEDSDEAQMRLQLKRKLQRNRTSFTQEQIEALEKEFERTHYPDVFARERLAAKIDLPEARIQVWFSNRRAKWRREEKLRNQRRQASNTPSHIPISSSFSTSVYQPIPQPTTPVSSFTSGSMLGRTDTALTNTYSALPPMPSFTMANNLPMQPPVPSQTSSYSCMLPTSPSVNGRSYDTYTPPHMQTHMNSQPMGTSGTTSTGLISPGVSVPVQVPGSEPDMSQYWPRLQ
Procedure, shortened: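 HepG2 cells transiently transfected with cis-promoter-driven multiplexed reporter units sensing endogenous transcription factor activity; 24 h chemical exposure. Reporter mRNA quantified by RT-PCR, 6-FAM labelling, HpaI digestion and capillary electrophoresis; bidirectional fit versus DMSO baseline.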

[12] = ATG_PXRE_CIS: Attagene CIS-FACTORIAL HepG2 Assay for human Pregnane X Receptor Element (PXRE) (AID 2282957); details: HepG2 Attagene CIS-FACTORIAL PXRE reporter, mRNA; actives raise or lower the signal
Procedure, shortened: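 Cells: HepG2, transiently transfected reporter units under cis promoter control. Exposure: 24 h. Detection: reporter mRNA via RT-PCR/CE fluorescence; bidirectional fitting, DMSO-referenced.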

[13] = ATG_PPRE_CIS: Attagene CIS-FACTORIAL HepG2 Assay for human Peroxisome Proliferator-activated Response Element (PPRE) (AID 2282958); details: HepG2 PPRE cis-element reporter, Attagene transcription factor profiling; actives raise or lower the signal
Procedure, shortened: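 Transcript-level reporter induction in transfected HepG2 cells after 24 h chemical exposure, quantified by fluorescence from RT-PCR products separated by capillary electrophoresis.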

[14] = ATG_RORE_CIS: Attagene CIS-FACTORIAL HepG2 Assay for human RAR-related Orphan Receptor Element (RORE) (AID 2282959); details: HepG2 Attagene cis-factorial RORE reporter, mRNA; actives raise or lower the signal
Procedure, shortened: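 Multiplexed reporter assay measuring mRNA induction from a cis promoter element in transiently transfected HepG2 cells after 24 h treatment. Detection via RT-PCR and capillary electrophoresis fluorescence; DMSO serves as baseline.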

[15] = ATG_Sox_CIS: Attagene CIS-FACTORIAL HepG2 Assay for human SRY-box transcription factor (SOX) (AID 2282960); details: HepG2 Attagene cis-factorial SOX reporter, mRNA; actives raise or lower the signal
Procedure, shortened: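 Cells were transfected with reporter constructs under cis-regulatory promoters, then exposed to chemicals for 24 h. Reporter transcripts were quantified by fluorescence after RT-PCR and capillary electrophoresis; activity was fitted in both directions against DMSO.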

[16] = target: Transcription factor Sp1 (Homo sapiens) (UniProt P08047); test: ATG_Sp1_CIS: Attagene CIS-FACTORIAL HepG2 Assay for human Specificity Protein 1 (Sp1) (AID 2282961); details: HepG2 Sp1 cis-reporter transcription, actives raise or lower the signal
Chain of Transcription factor Sp1 (Homo sapiens) (P08047 whole entry, looked up): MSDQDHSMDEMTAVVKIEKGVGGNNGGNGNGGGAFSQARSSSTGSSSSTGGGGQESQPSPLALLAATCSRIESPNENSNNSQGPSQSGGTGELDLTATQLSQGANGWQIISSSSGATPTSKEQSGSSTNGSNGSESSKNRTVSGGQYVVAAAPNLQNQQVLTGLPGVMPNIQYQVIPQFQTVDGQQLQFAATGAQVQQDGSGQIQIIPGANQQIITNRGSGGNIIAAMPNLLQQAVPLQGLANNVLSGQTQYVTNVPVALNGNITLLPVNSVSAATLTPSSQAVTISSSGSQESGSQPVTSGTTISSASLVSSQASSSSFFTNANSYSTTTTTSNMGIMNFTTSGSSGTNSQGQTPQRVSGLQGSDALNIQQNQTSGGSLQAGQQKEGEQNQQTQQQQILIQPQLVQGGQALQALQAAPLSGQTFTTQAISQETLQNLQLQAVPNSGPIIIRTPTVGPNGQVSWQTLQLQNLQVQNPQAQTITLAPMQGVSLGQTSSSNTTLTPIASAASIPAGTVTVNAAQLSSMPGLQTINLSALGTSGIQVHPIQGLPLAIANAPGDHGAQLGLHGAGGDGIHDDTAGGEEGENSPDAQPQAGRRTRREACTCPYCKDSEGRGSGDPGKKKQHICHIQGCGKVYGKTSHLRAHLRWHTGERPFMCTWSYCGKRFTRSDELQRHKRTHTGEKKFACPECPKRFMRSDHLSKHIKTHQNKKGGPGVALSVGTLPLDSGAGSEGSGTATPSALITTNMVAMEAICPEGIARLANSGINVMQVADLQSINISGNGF
Procedure, shortened: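 Measures mRNA induction of an Sp1-linked reporter in HepG2 cells 24 h post-dosing. Multiplexed reporters read by RT-PCR and capillary electrophoresis; DMSO serves as negative control and baseline.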

[17] = ATG_SREBP_CIS: Attagene CIS-FACTORIAL HepG2 Assay for human Sterol Regulatory Element Binding (SREBP) (AID 2282962); details: HepG2 Attagene cis-factorial SREBP reporter, mRNA; actives raise or lower the signal
Procedure, shortened: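 HepG2 cells transiently transfected with multiplexed cis-promoter reporter units sensing endogenous transcription factors; reporter mRNA measured 24 h after dosing by RT-PCR, 6-FAM labeling, HpaI digestion and capillary electrophoresis. Bidirectional fit versus DMSO.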

[18] = target: Signal transducer and activator of transcription 3 (Homo sapiens) (UniProt P40763); test: ATG_STAT3_CIS: Attagene CIS-FACTORIAL HepG2 Assay for human Signal Transducer and Activator of Transcription 3 (STAT3) (AID 2282963); details: HepG2, Attagene cis-factorial STAT3 reporter transcription; actives raise or lower the signal
Chain of Signal transducer and activator of transcription 3 (Homo sapiens) (P40763 whole entry, looked up): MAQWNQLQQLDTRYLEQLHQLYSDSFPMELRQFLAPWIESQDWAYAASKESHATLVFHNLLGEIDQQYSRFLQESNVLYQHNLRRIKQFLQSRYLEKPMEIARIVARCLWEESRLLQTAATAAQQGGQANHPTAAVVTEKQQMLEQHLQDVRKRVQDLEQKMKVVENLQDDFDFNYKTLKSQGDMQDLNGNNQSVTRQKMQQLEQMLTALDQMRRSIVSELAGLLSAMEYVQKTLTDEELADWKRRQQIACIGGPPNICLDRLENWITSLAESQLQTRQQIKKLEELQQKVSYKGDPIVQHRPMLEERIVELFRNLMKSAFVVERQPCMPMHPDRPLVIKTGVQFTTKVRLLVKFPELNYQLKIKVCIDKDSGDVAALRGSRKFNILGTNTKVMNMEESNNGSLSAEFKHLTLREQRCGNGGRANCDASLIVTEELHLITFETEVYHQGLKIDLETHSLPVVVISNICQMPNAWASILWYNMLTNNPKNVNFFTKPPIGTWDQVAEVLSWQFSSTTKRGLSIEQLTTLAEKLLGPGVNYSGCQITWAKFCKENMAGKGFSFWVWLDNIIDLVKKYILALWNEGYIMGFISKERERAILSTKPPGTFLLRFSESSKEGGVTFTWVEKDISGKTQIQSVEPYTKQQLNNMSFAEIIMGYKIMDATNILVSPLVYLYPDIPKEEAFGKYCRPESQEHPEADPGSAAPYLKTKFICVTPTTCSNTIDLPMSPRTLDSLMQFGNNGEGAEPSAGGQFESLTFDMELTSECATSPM
Procedure, shortened: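 HepG2 cells transiently transfected with cis-element-driven multiple reporter transcription units; after 24 h chemical exposure, reporter mRNA measured by RT-PCR, 6-FAM primer-extension labelling, HpaI digestion and capillary electrophoresis. Bidirectional fitting versus DMSO baseline.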

[19] = ATG_TA_CIS: Attagene CIS-FACTORIAL HepG2 Assay for human TA Basal Promoter (AID 2282964); details: HepG2 Attagene CIS-factorial TA basal promoter reporter; actives raise or lower the signal
Procedure, shortened: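 Steps: transfect HepG2 with MRTUs; dose 24 h; isolate RNA, DNase-treat, reverse-transcribe; PCR and FAM-label reporter cDNA; digest with HpaI 2h at 37 C; run capillary electrophoresis. Activity fitted both directions against DMSO.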

[20] = ATG_PBREM_CIS: Attagene CIS-FACTORIAL HepG2 Assay for human Phenobarbital-responsive Enhancer Module (PBREM) (AID 2282955); details: HepG2 PBREM cis-reporter, Attagene multiplexed transcription; actives raise or lower the signal
Procedure, shortened: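 HepG2, transient MRTU transfection, 24 h dosing; RNA → oligo(dT) RT → PCR → 6-FAM extension → HpaI → CE. Bidirectional fit vs DMSO.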

Measured: AC50

CC(C=O)c1ccccc1 (configuration not stated)
active: [12] 6.81 µM
not listed: [20]
inactive: all other assays above

CCN(CC)c1cccc(C)c1
active: [12] 27.7 µM
not listed: [20]
inactive: all other assays above

CCOC(=O)[C@H](O)[C@@H](O)C(=O)OCC
active: [12] 52.4 µM
not listed: [14] | [17]
inactive: all other assays above

CC1(C)CCC[C@]2(C)[C@H]3CC(=O)O[C@]3(C)CC[C@@H]12
active: [12] 3.61 µM | [17] 32.3 µM
not listed: [18]
inactive: all other assays above

C=C(C)C1CC=C(C)C(OC(C)=O)C1 (configuration not stated)
not listed: [20]
inactive: all other assays above

O=C(O)C1CCC(C(=O)O)CC1 (configuration not stated)
not listed: [13]
inactive: all other assays above

O=S(=O)(O)c1ccc(Nc2nc(Nc3ccc(C=Cc4ccc(Nc5nc(Nc6ccc(S(=O)(=O)O)cc6)nc(N(CCO)CCO)n5)cc4S(=O)(=O)O)c(S(=O)(=O)O)c3)nc(N(CCO)CCO)n2)cc1
active: [12] 21.2 µM
not listed: [20]
inactive: all other assays above

CCOc1ccc(NC(N)=O)cc1
not listed: [13] | [14] | [16] | [19]
inactive: all other assays above

CC(C)=CCCC(C)=CC#N
active: [12] 25.5 µM
not listed: [13] | [14]
inactive: all other assays above

CN(C)Cc1cc(CN(C)C)c(O)c(CN(C)C)c1
not listed: [13] | [18] | [19]
inactive: all other assays above

C=CC(=O)OCCCCCCOC(=O)C=C
active: [2] 42.5 µM | [4] 75.3 µM | [9] 180 µM | [10] 52.4 µM | [11] 75.7 µM | [17] 100 µM
not listed: [14]
inactive: all other assays above

C=CC(=O)O[C@H]1C[C@@H]2CC[C@@]1(C)C2(C)C
active: [1] 186 µM | [5] 150 µM | [9] 161 µM | [12] 1.52 µM | [13] 29.7 µM | [16] 160 µM | [19] 141 µM
not listed: [14] | [18]
inactive: all other assays above

Clc1cccnc1
active: [12] 27 µM
not listed: [20]
inactive: all other assays above

CCCCCCCCCCCCC
not listed: [20]
inactive: all other assays above

CC1OC(=O)C(C)OC1=O (configuration not stated)
active: [7] 26.6 µM
not listed: [14]
inactive: all other assays above
